# Experimental data: PubChem BioAssay (EPA / NIEHS)
# Records with an inconclusive call do not appear. Active and inactive are the calls of the source. How the source made its calls, unless noted: active means hit-call score of the fitted dose curve at least 0.9, where 1 is the maximum; inconclusive means response in the unintended direction; inactive means score below 0.9.
# Key:
# [1] = target: human RAR-related Orphan Receptor beta (RORb), RORB (gene 6096) (UniProt Q92753); test: ATG_RORb_TRANS: Attagene TRANS-FACTORIAL HepG2 Assay for human RAR-related Orphan Receptor beta (RORb) (AID 2283010)
# Method in brief: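 Read-out is reporter mRNA induction, quantified by RT-PCR with fluorescent capillary electrophoresis, 24 h post-dose in transiently transfected HepG2 expressing exogenous NR-Gal4 chimera. Activity fitted upward versus DMSO.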
# [2] = target: human RAR-related Orphan Receptor gamma (RORg), RORC (gene 6097) (UniProt P51449); test: ATG_RORg_TRANS: Attagene TRANS-FACTORIAL HepG2 Assay for human RAR-related Orphan Receptor gamma (RORg) (AID 2283011)
# Method in brief: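 HepG2 cells transiently transfected with GAL4-UAS reporter units and chimeric RORg-Gal4 construct; after 24 h chemical exposure, reporter mRNA measured by RT-PCR with fluorescent capillary electrophoresis, gain of signal fitted against DMSO.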
# [3] = target: Retinoic acid receptor RXR-alpha (Homo sapiens) (UniProt P19793); test: ATG_RXRa_TRANS: Attagene TRANS-FACTORIAL HepG2 Assay for human Retinoid X Receptor alpha (RXRa) (AID 2283012)
# Method in brief: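 TRANS format reporting activity of exogenous RXRa-Gal4 chimera in transiently transfected HepG2, 24 h exposure. Reporter transcripts quantified by RT-PCR with capillary electrophoresis, with gain of signal scored relative to DMSO.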
# [4] = target: human Retinoid X Receptor beta (RXRb), RXRB (gene 6257) (UniProt P28702); test: ATG_RXRb_TRANS: Attagene TRANS-FACTORIAL HepG2 Assay for human Retinoid X Receptor beta (RXRb) (AID 2283013)
# Method in brief: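 Readout is reporter transcript induction after 24 h dosing. It is measured by RT-PCR of total RNA followed by fluorescent capillary electrophoresis. HepG2 liver cells carry transfected multiple reporter units driven by an exogenous RXRb-Gal4 fusion; activity is relative to DMSO.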
# [5] = target: human Thyroid Receptor alpha (THRa1), THRA (gene 7067) (UniProt P10827); test: ATG_THRa1_TRANS: Attagene TRANS-FACTORIAL HepG2 Assay for human Thyroid Receptor alpha (THRa1) (AID 2283014)
# Method in brief: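 HepG2 cells transiently transfected with chimeric NR-Gal4 and GAL4-UAS reporter units, dosed 24 h. Reporter mRNA quantified by RT-PCR, fluorescent labeling, HpaI digestion and capillary electrophoresis; gain-of-signal fit versus DMSO.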
# [6] = read-out: E-selectin (Homo sapiens) (UniProt P16581); test: BSK_3C_Eselectin: BioMAP Diversity Plus: 3C Assay for Eselectin Biomarker Activity (AID 2283015; active means hit-call score of the fitted dose curve at least 0.9, where 1 is the maximum; inactive means score below 0.9;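 further: cell surface E-selectin protein quantified by ELISA 24 h after dosing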); conditions: primary human endothelial cells (HUVEC); actives raise or lower the signal
# Method in brief: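 Primary human umbilical vein endothelial cells (3C system), read 24 h after compound addition; E-selectin measured by ELISA. Bidirectional curve fitting against DMSO baseline; cytotoxicity by parallel SRB total-protein staining.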
# [7] = read-out: Interleukin-1 alpha (IL1a), IL1A (gene 3552); test: BSK_BE3C_IL1a: BioMAP Diversity Plus: BE3C Assay for Interleukin-1 alpha (IL1a) Biomarker Activity (AID 2283016; active means hit-call score of the fitted dose curve at least 0.9, where 1 is the maximum; inactive means score below 0.9); conditions: primary human bronchial epithelial cells; actives raise or lower the signal
# Method in brief: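 IL-1a measured by ELISA after 24 h treatment of human primary bronchial epithelial cells, with gain or loss of signal fitted versus DMSO. Parallel cultures stained with SRB gauge overt cytotoxicity.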
# [8] = read-out: Monocyte Chemoattractant Protein-1 (MCP1), CCL2 (gene 6347); test: BSK_3C_MCP1: BioMAP Diversity Plus: 3C Assay for Monocyte Chemoattractant Protein-1 (MCP1) Biomarker Activity (AID 2283017; active means hit-call score of the fitted dose curve at least 0.9, where 1 is the maximum; inactive means score below 0.9); conditions: primary human endothelial cells (HUVEC); actives raise or lower the signal
# Method in brief: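 Human umbilical vein endothelial cells (3C system) exposed to chemicals for 24 h; MCP-1 quantified by ELISA against the DMSO baseline with bidirectional fitting, and parallel SRB staining used to assess cytotoxicity.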
# [9] = read-out: Monocyte Chemoattractant Protein-1 (MCP1), CCL2 (gene 6347); test: BSK_4H_MCP1: BioMAP Diversity Plus: 4H Assay for Monocyte Chemoattractant Protein-1 (MCP1) Biomarker Activity (AID 2283018; active means hit-call score of the fitted dose curve at least 0.9, where 1 is the maximum; inactive means score below 0.9); conditions: primary human endothelial cells (HUVEC); actives raise or lower the signal
# Method in brief: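 ELISA of MCP-1 (CCL2) 24 h after chemical dosing of HUVEC in the BioMAP 4H system. Gain or loss versus DMSO fitted; parallel SRB staining (560 nm) tracked overt cytotoxicity.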
# [10] = read-out: Human Leukocyte Antigen - DR isotype (HLADR), HLA-DRA (gene 3122); test: BSK_3C_HLADR: BioMAP Diversity Plus: 3C Assay for Human Leukocyte Antigen - DR isotype (HLADR) Biomarker Activity (AID 2283019; active means hit-call score of the fitted dose curve at least 0.9, where 1 is the maximum; inactive means score below 0.9;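 on outcome: ELISA of cell-surface HLA-DR on HUVEC 24 h after dosing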); conditions: primary human endothelial cells (HUVEC); actives raise or lower the signal
# Method in brief: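 HUVEC monoculture, HLA-DR measured by ELISA 24 h after chemical dosing. Fitted bidirectionally against DMSO baseline; parallel SRB staining assessed cytotoxicity, with 3C proliferation read by SRB at 48 h.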
# [11] = read-out: Interleukin-8 (IL8), CXCL8 (gene 3576); test: BSK_3C_IL8: BioMAP Diversity Plus: 3C Assay for Interleukin-8 (IL8) Biomarker Activity (AID 2283020; active means hit-call score of the fitted dose curve at least 0.9, where 1 is the maximum; inactive means score below 0.9); conditions: primary human endothelial cells (HUVEC); actives raise or lower the signal
# Method in brief: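 IL-8 was measured by ELISA in HUVEC cultures 24 h after chemical dosing, with gain or loss of signal fitted relative to DMSO. Parallel SRB total-protein staining tracked overt cytotoxicity.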
# [12] = read-out: Monokine induced gamma interferon (MIG), CXCL9 (gene 4283); test: BSK_3C_MIG: BioMAP Diversity Plus: 3C Assay for Monokine induced gamma interferon (MIG) Biomarker Activity (AID 2283021; active means hit-call score of the fitted dose curve at least 0.9, where 1 is the maximum; inactive means score below 0.9); conditions: primary human endothelial cells (HUVEC); actives raise or lower the signal
# Method in brief: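 ELISA measurement of MIG in human umbilical vein endothelial cells 24 h after treatment. Cytotoxicity tracked by SRB staining in parallel cultures; gain or loss of signal fitted relative to DMSO.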
# [13] = target: human Vitamin D Receptor (VDR), VDR (gene 7421) (UniProt P11473); test: ATG_VDR_TRANS: Attagene TRANS-FACTORIAL HepG2 Assay for human Vitamin D Receptor (VDR) (AID 2283022)
# Method in brief: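 HepG2 cells were transiently transfected with GAL4-UAS reporter units and a chimeric VDR-Gal4 construct, then dosed for 24 hours. Reporter mRNA was quantified by RT-PCR, fluorescent labeling, HpaI digestion and capillary electrophoresis; gain of signal analysed vs DMSO.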
# [14] = BSK_3C_SRB: Viability Assessment in the BioMAP Diversity Plus: 3C Assay (AID 2283023; active means hit-call score of the fitted dose curve at least 0.9, where 1 is the maximum; inactive means score below 0.9;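 further: fitted both ways against DMSO so a hit may be signal rise or drop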); conditions: primary human endothelial cells (HUVEC)
# Method in brief: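 Human umbilical vein endothelial cells in the 3C system, treated 24 h. Total protein measured by 0.1% sulforhodamine B staining after 10% TCA fixation, read at 560 nm; bidirectional fit versus DMSO.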
# [15] = read-out: Matrix Metallopeptidase 1 (MMP1), MMP1 (gene 4312); test: BSK_BE3C_MMP1: BioMAP Diversity Plus: BE3C Assay for Matrix Metallopeptidase 1 (MMP1) Biomarker Activity (AID 2283024; active means hit-call score of the fitted dose curve at least 0.9, where 1 is the maximum; inactive means score below 0.9); conditions: primary human bronchial epithelial cells; actives raise or lower the signal
# Method in brief: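 ELISA measurement of MMP-1 after 24 h compound exposure of primary human bronchial epithelial cells. Changes in either direction fitted relative to DMSO; parallel SRB staining checked overt cytotoxicity.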
# [16] = BSK_3C_Vis: BioMAP Diversity Plus: 3C Assay for Morphology Visualization (AID 2283025; active means hit-call score of the fitted dose curve at least 0.9, where 1 is the maximum; inactive means score below 0.9;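 further: fitted both ways so gain or loss versus DMSO counts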;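 on AC50: light microscopy image of cell morphology used as background control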); conditions: primary human endothelial cells (HUVEC)
# Method in brief: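 Light-microscopy visualization of HUVEC cultures at 24 h post-treatment, with DMSO as baseline for bidirectional fitting.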
# [17] = read-out: Pselectin, SELP (gene 6403); test: BSK_4H_Pselectin: BioMAP Diversity Plus: 4H Assay for Pselectin Biomarker Activity (AID 2283026; active means hit-call score of the fitted dose curve at least 0.9, where 1 is the maximum; inactive means score below 0.9); conditions: primary human endothelial cells (HUVEC); actives raise or lower the signal
# Method in brief: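 ELISA of surface P-selectin on HUVEC, 24 h after dosing, with parallel SRB staining (0.1% after 10% TCA fixation, 560 nm) for overt cytotoxicity. Activity fitted in both directions relative to DMSO.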
# [18] = BSK_4H_SRB: Viability Assessment in the BioMAP Diversity Plus: 4H Assay (AID 2283027; active means hit-call score of the fitted dose curve at least 0.9, where 1 is the maximum; inactive means score below 0.9;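 further: cells exposed to compound for 24 h before staining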;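 on AC50: curves fitted both ways versus DMSO so AC50 may be loss or gain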); conditions: primary human endothelial cells (HUVEC)
# Method in brief: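 Cytotoxicity read-out in primary human endothelial cells: after 24 h compound exposure, cells were TCA-fixed (10%), stained with 0.1% SRB and absorbance taken at 560 nm. Values fitted in both directions relative to DMSO.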
# [19] = BSK_BE3C_SRB: Viability Assessment in the BioMAP Diversity Plus: BE3C Assay (AID 2283028; active means hit-call score of the fitted dose curve at least 0.9, where 1 is the maximum; inactive means score below 0.9); conditions: primary human bronchial epithelial cells
# Method in brief: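 Human bronchial epithelial primary cells in confluent culture, 24 h after chemical dosing; total protein by 0.1% SRB staining after 10% TCA fixation, read at 560 nm. Bidirectional fitting versus DMSO baseline.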
# human RAR-related Orphan Receptor gamma (RORg), RORC (gene 6097), sequence (P51449 whole entry, looked up, the tested form may be a part): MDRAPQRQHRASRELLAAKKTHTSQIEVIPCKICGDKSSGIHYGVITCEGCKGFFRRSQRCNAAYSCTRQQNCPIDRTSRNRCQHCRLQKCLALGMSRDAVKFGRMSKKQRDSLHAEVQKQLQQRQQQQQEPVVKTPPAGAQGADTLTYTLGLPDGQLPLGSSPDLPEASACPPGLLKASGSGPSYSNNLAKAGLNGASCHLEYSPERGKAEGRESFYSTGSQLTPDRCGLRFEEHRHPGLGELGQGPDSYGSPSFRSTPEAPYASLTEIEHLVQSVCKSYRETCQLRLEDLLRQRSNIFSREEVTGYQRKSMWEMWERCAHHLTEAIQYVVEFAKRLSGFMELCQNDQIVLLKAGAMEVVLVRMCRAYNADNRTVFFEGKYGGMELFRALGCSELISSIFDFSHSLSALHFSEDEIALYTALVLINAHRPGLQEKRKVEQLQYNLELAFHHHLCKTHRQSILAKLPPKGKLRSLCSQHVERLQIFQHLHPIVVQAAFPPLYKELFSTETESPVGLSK
# human Thyroid Receptor alpha (THRa1), THRA (gene 7067), sequence (P10827 whole entry, looked up, the tested form may be a part): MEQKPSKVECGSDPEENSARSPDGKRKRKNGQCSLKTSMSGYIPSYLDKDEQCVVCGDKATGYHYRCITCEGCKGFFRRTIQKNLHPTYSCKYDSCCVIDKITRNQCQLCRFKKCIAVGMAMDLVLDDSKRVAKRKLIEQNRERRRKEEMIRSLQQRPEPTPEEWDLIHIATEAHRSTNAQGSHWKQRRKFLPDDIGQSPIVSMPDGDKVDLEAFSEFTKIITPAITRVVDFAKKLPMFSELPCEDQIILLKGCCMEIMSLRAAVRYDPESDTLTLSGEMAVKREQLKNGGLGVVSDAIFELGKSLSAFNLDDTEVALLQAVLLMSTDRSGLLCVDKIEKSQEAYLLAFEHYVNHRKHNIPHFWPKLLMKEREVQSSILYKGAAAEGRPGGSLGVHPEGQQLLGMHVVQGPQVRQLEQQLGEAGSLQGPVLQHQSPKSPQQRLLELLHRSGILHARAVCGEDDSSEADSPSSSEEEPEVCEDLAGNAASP
# human Vitamin D Receptor (VDR), VDR (gene 7421), sequence (P11473 whole entry, looked up, the tested form may be a part): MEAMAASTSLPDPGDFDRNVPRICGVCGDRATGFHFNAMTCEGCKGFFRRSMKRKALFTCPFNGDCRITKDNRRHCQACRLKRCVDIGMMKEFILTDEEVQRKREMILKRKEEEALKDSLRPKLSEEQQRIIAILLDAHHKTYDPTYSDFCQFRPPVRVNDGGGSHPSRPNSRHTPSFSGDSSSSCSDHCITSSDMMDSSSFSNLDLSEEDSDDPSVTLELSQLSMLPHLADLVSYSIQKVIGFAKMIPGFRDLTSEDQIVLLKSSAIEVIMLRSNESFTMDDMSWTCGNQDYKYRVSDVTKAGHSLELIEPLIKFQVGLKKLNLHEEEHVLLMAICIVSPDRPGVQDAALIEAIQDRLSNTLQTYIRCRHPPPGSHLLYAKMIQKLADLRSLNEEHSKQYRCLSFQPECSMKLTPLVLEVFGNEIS
# human Retinoid X Receptor beta (RXRb), RXRB (gene 6257), sequence (P28702 whole entry, looked up, the tested form may be a part): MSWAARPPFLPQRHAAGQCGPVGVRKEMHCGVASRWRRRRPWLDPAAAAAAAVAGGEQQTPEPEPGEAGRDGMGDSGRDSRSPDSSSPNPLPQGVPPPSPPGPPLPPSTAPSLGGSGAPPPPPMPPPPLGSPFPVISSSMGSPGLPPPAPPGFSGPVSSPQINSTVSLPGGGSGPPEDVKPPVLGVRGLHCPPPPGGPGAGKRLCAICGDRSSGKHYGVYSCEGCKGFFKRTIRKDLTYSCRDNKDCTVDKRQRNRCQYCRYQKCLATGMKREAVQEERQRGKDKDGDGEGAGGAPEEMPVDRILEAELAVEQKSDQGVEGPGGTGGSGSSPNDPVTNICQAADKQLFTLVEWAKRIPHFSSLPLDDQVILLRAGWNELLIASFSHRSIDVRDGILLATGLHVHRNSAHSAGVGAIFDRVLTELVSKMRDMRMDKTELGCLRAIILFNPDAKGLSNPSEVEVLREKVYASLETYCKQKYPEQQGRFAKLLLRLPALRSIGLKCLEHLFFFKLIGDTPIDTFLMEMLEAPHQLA
# human RAR-related Orphan Receptor beta (RORb), RORB (gene 6096), sequence (Q92753 whole entry, looked up, the tested form may be a part): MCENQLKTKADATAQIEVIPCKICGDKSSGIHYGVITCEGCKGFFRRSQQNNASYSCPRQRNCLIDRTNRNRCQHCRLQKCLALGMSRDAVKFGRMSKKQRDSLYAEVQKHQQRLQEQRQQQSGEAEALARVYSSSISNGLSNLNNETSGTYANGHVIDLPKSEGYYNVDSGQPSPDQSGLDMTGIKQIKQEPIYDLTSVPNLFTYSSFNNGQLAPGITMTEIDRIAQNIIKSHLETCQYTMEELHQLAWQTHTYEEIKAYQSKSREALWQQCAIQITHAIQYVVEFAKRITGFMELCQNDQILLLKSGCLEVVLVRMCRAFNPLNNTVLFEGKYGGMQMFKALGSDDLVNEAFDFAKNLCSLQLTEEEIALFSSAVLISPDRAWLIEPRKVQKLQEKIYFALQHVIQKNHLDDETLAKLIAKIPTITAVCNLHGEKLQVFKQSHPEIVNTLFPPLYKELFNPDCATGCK
# Retinoic acid receptor RXR-alpha (Homo sapiens), sequence (P19793 whole entry, looked up, the tested form may be a part): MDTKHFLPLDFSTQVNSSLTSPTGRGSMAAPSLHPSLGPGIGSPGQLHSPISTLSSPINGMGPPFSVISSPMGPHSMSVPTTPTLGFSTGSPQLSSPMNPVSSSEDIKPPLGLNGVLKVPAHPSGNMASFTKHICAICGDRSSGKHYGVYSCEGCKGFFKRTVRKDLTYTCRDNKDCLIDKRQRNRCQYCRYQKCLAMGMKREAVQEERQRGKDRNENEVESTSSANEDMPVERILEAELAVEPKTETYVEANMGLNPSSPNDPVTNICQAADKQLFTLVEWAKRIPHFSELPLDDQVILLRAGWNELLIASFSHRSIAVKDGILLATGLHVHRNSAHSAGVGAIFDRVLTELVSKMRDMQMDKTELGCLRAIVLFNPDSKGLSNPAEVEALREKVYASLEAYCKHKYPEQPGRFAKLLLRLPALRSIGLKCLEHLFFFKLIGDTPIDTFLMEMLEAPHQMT
# E-selectin (Homo sapiens), sequence (P16581 whole entry, looked up): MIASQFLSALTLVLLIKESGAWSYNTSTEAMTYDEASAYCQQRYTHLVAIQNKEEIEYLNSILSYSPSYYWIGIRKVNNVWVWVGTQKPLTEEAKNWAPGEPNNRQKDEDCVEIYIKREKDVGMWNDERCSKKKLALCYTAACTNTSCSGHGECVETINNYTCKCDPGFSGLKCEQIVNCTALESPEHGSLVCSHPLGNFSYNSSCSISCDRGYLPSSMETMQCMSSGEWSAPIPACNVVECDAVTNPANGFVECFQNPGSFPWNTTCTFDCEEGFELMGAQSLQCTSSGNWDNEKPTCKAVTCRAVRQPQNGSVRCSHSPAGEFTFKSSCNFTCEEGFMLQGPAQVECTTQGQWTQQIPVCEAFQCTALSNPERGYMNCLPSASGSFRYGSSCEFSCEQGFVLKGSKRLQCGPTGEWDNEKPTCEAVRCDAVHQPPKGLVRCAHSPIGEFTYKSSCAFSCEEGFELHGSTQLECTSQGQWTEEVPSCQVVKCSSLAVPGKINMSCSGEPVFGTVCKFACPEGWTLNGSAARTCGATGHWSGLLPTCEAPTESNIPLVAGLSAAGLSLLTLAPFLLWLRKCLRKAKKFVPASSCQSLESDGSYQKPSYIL
structure (smiles),measurement,setting,value
CC(=O)OC1CCCCC1C(C)(C)C (centres undefined),outcome,[1],inactive
same,outcome,[2],inactive
same,outcome,[3],inactive
same,AC50,[4],58.9 µM (active)
same,outcome,[5],inactive
C=C(C)C(=O)OCCCCCCCCCCCC,outcome,[1],inactive
same,outcome,[2],inactive
same,outcome,[3],inactive
same,AC50,[4],67.8 µM (active)
same,outcome,[5],inactive
same,outcome,[6],inactive
same,outcome,[7],inactive
same,outcome,[8],inactive
same,outcome,[9],inactive
same,outcome,[10],inactive
same,outcome,[11],inactive
same,outcome,[12],inactive
same,outcome,[13],inactive
same,outcome,[14],inactive
same,outcome,[15],inactive
same,outcome,[16],inactive
same,outcome,[17],inactive
same,outcome,[18],inactive
same,outcome,[19],inactive
CCCCOCCOC(=O)COc1ccc(Cl)cc1Cl,outcome,[1],inactive
same,outcome,[2],inactive
CCC(=O)C1CC(C(C)C)CC=C1C (centres undefined),outcome,[1],inactive
same,outcome,[2],inactive
same,outcome,[3],inactive
CCCSSCCC,outcome,[1],inactive
same,outcome,[2],inactive
same,outcome,[3],inactive
CC(C)c1cccc(C(C)C)c1N,outcome,[1],inactive
same,outcome,[2],inactive
same,outcome,[3],inactive
same,AC50,[4],71.2 µM (active)
same,outcome,[6],inactive
same,outcome,[7],inactive
same,outcome,[8],inactive
same,outcome,[9],inactive
same,AC50,[10],38.2 µM (active)
same,outcome,[11],inactive
same,outcome,[12],inactive
same,outcome,[14],inactive
same,outcome,[15],inactive
same,AC50,[16],37.5 µM (active)
same,outcome,[17],inactive
same,AC50,[18],33.5 µM (active)
same,outcome,[19],inactive
CC(C)(C)N,outcome,[1],inactive
same,outcome,[2],inactive
same,outcome,[3],inactive
same,outcome,[4],inactive
same,outcome,[13],inactive
O=C(O)C(F)(F)C(F)(F)C(F)(F)C(F)(F)C(=O)O,outcome,[1],inactive
same,outcome,[2],inactive
same,outcome,[3],inactive
same,outcome,[6],inactive
same,outcome,[7],inactive
same,outcome,[8],inactive
same,outcome,[9],inactive
same,outcome,[10],inactive
same,outcome,[11],inactive
same,outcome,[12],inactive
same,outcome,[13],inactive
same,outcome,[14],inactive
same,outcome,[15],inactive
same,outcome,[17],inactive
same,outcome,[18],inactive
same,outcome,[19],inactive
CC(CC(C)C)=NO,outcome,[1],inactive
same,outcome,[2],inactive
same,outcome,[3],inactive
CC(C)(C)C1CCC(=O)CC1,outcome,[1],inactive
same,outcome,[2],inactive
same,outcome,[3],inactive
same,outcome,[4],inactive
same,outcome,[13],inactive
CCCCC(=O)O,outcome,[1],inactive
same,outcome,[2],inactive
CCCCC(CC)COC(=O)/C=C/c1ccc(OC)cc1 (centres undefined),outcome,[1],inactive
same,outcome,[2],inactive
same,outcome,[3],inactive
same,outcome,[4],inactive
same,outcome,[5],inactive
same,outcome,[13],inactive
Nc1ccc(O)c([N+](=O)[O-])c1,outcome,[1],inactive
same,outcome,[2],inactive
same,outcome,[3],inactive
same,outcome,[4],inactive
same,outcome,[5],inactive
same,outcome,[13],inactive
Cc1ccccc1CCO,outcome,[1],inactive
same,outcome,[2],inactive
same,outcome,[3],inactive
same,outcome,[4],inactive
same,outcome,[13],inactive
N=C1C=CC(=C(c2ccc(N)cc2)c2ccc(N)cc2)C=C1,outcome,[1],inactive
same,outcome,[2],inactive
same,outcome,[3],inactive
CCC(C)C(=O)OC (centres undefined),outcome,[1],inactive
same,outcome,[2],inactive
same,outcome,[3],inactive
same,outcome,[4],inactive
